Results from a collection of fitness landscapes (doi:10.1126/science.1257360).
Whole data set: some 140,000 sequences, median “enrichment ratio after two sorts for PhoP signalling” near 0, cut for the highest 2% near 11. Shown is part of a subset that was picked to be rich in the highest values.

B1: PhoQ; a variant is named by its letters at X, in order, P23837 (parent)
chain: MKKLLRLFFPLSLRVRFLLATAAVVLVLSLAYGMVALIGYSVSFDKTTFRLLRGESNLFYTLAKWENNKLHVELPENIDKQSPTMTLIYDENGQLLWAQRDVPWLMKMIQPDWLKSNGFHEIEADVNDTSLLLSGDHSIQQQLQEVREDDDDAEMTHSVAVNVYPATSRMPKLTIVVVDTIPVELKSSYMVWSWFIYVLSANLLLVIPLLWVAAWWSLRPIEALAKEVRELEEHNRELLNPATTRELTSLVRNLNRLLKSERERYDKYRTTLTDLTHSLKTPLXXLQXXLRSLRSEKMSVSDAEPVMLEQISRISQQIGYYLHRASMRGGTLLSRELHPVAPLLDNLTSALNKVYQRKGVNISLDISPEISFVGEQNDFVEVMGNVLDNACKYCLEFVEISARQTDEHLYIVVEDDGPGIPLSKREVIFDRGQRVDTLRPGQGVGLAVAREITEQYEGKIVAGESMLGGARMEVIFGRQHSAPKDE

Variants of: B1
Experiment: enrichment ratio after two sorts for PhoP signalling (ratio (wild type AVST 3.29)); higher = more functional
Details: with PhoP (E. coli)

| Variant | enrichment ratio |
| --- | --- |
| MPHD | ≤ 0.25 |
| PCPI | ≤ 0.25 |
| GGFW | ≤ 0.25 |
| ESEG | ≤ 0.25 |
| PDQD | ≤ 0.25 |
| VWER | ≤ 0.25 |
| MRPD | ≤ 0.25 |
| SKMI | 4.44 |
| SKKL | ≤ 0.25 |
| SKAV | 4.49 |
| SKMV | 14.3 |
| SKCS | 6.51 |
| SKTS | 3.33 |
| SKPL | ≤ 0.25 |
| SKTA | 0.276 |
| SKCL | 11.8 |
| SKTI | 14.2 |
| SKCI | 16.6 |
| SKCK | ≤ 0.25 |
| VFSR | ≤ 0.25 |
| FRTG | ≤ 0.25 |
| PMFK | ≤ 0.25 |
| FGSI | ≤ 0.25 |
| VKKE | ≤ 0.25 |

| Variant | enrichment ratio |
| --- | --- |
| PRSV | ≤ 0.25 |
| SKKQ | ≤ 0.25 |
| SKCA | 11.7 |
| SKAT | 5.34 |
| SKCT | 14.2 |
| SKKI | ≤ 0.25 |
| SKPI | ≤ 0.25 |
| SKHP | ≤ 0.25 |
| SKPY | ≤ 0.25 |
| SKCY | 16.7 |
| SKMQ | 13.1 |
| SKCE | 5.46 |
| SKMT | 10.8 |
| DRIT | ≤ 0.25 |
| DNWQ | ≤ 0.25 |
| MKCF | ≤ 0.25 |
| SKCV | 12.3 |
| SKIV | 4.99 |
| SKHF | ≤ 0.25 |
| SKFW | ≤ 0.25 |
| SKCF | 13.8 |
| IRSK | ≤ 0.25 |
| GTMP | ≤ 0.25 |
| NADQ | ≤ 0.25 |

| Variant | enrichment ratio |
| --- | --- |
| QGYQ | 13.9 |
| YTYQ | ≤ 0.25 |
| NGYQ | ≤ 0.25 |
| STYQ | ≤ 0.25 |
| KSYQ | ≤ 0.25 |
| QPYQ | ≤ 0.25 |
| TGYQ | 15.9 |
| FFYQ | ≤ 0.25 |
| QEYQ | 30.4 |
| TTYQ | 11.4 |
| RGYQ | ≤ 0.25 |
| QTYQ | 4.58 |
| DEAF | ≤ 0.25 |
| WEER | ≤ 0.25 |
| ADHC | ≤ 0.25 |
| NYMN | ≤ 0.25 |
| WKDT | ≤ 0.25 |
| EGGF | ≤ 0.25 |
| WIPQ | ≤ 0.25 |
| TQYD | 3.43 |
| IQYQ | ≤ 0.25 |
| TQYQ | 27.1 |
| TGDI | ≤ 0.25 |
| WKRD | ≤ 0.25 |

| Variant | enrichment ratio |
| --- | --- |
| KGIQ | ≤ 0.25 |
| NVAT | ≤ 0.25 |
| TVAG | 17.8 |
| FVAA | ≤ 0.25 |
| NVAG | ≤ 0.25 |
| FVAT | ≤ 0.25 |
| PVAA | ≤ 0.25 |
| TVAT | 16.8 |
| NVAN | ≤ 0.25 |
| TVAN | 16.9 |
| PVAG | ≤ 0.25 |
| SPAN | ≤ 0.25 |
| TVAA | 20.7 |
| RYVN | ≤ 0.25 |
| RYKH | ≤ 0.25 |
| MFLN | ≤ 0.25 |
| RRDC | ≤ 0.25 |
| MLNF | ≤ 0.25 |
| THAN | 13.2 |
| NVAS | ≤ 0.25 |
| NHAN | ≤ 0.25 |
| SHAN | ≤ 0.25 |
| FVAS | ≤ 0.25 |
| PVMT | ≤ 0.25 |

| Variant | enrichment ratio |
| --- | --- |
| TVAS | 14.3 |
| TVMT | 12.2 |
| KCMT | ≤ 0.25 |
| PEFN | ≤ 0.25 |
| PTTH | 1.43 |
| DIRA | ≤ 0.25 |
| HQWG | ≤ 0.25 |
| AGSS | 11.2 |
| ADSS | ≤ 0.25 |
| AGSK | 0.857 |
| ANSR | ≤ 0.25 |
| AKSS | 8.3 |
| AQSS | 11.7 |
| NGSS | ≤ 0.25 |
| ANSS | 12.7 |
| AHSS | ≤ 0.25 |
| LTKW | ≤ 0.25 |
| FSPG | ≤ 0.25 |
| VPLL | ≤ 0.25 |
| NLEV | ≤ 0.25 |
| EVYR | ≤ 0.25 |
| QKGY | ≤ 0.25 |
| QTYC | 0.887 |
| RGYC | ≤ 0.25 |

| Variant | enrichment ratio |
| --- | --- |
| NGYC | ≤ 0.25 |
| QGYC | 13.7 |
| TGYC | 13.2 |
| FFYC | ≤ 0.25 |
| TAYC | 11.3 |
| KAYC | ≤ 0.25 |
| YAYC | ≤ 0.25 |
| KTHY | ≤ 0.25 |
| GMIR | 1.56 |
| TGTT | 11.2 |
| NPLD | ≤ 0.25 |
| SLDR | ≤ 0.25 |
| TAGG | 3.74 |
| VTSS | ≤ 0.25 |
| YGPF | ≤ 0.25 |
| MAMI | 8.98 |
| QEML | ≤ 0.25 |
| PNML | ≤ 0.25 |
| WIML | ≤ 0.25 |
| TTML | 28.8 |
| NIML | 6.63 |
| AEML | 14.4 |
| ANML | 13 |
| YWML | ≤ 0.25 |

| Variant | enrichment ratio |
| --- | --- |
| AGML | 16.1 |
| APML | ≤ 0.25 |
| NEML | 0.665 |
| HMSC | ≤ 0.25 |
| RRES | ≤ 0.25 |
| YPTI | ≤ 0.25 |
| IDRY | ≤ 0.25 |
| WQML | ≤ 0.25 |
| ACML | 17.8 |
| YHML | ≤ 0.25 |
| SQML | 4.5 |
| ADML | 21.8 |
| ACIL | 10.3 |
| FDML | ≤ 0.25 |
| AKML | 9.72 |
| NHML | ≤ 0.25 |
| AQML | 24.2 |
| ACRL | ≤ 0.25 |
| THML | 12.8 |
| LQYI | ≤ 0.25 |
| LLQA | ≤ 0.25 |
| YWKI | ≤ 0.25 |
| RIIT | ≤ 0.25 |
| VAHN | ≤ 0.25 |

| Variant | enrichment ratio |
| --- | --- |
| PEIM | ≤ 0.25 |
| VACQ | ≤ 0.25 |
| AWDP | ≤ 0.25 |
| AYET | ≤ 0.25 |
| GVGM | ≤ 0.25 |
| RTSP | ≤ 0.25 |
| PEMC | ≤ 0.25 |
| IARY | ≤ 0.25 |
| NQML | ≤ 0.25 |
| TQML | 22.5 |
| AYML | ≤ 0.25 |
| AIML | 21.2 |
| IAML | 4.62 |
| KKML | ≤ 0.25 |
| VHML | ≤ 0.25 |
| AHML | 4.34 |
| EQML | ≤ 0.25 |
| YAML | 8.51 |
| AAML | 14.7 |
| ATML | 11.3 |
| NGCN | ≤ 0.25 |
| YSQW | ≤ 0.25 |
| TCLD | ≤ 0.25 |
| PESS | ≤ 0.25 |

| Variant | enrichment ratio |
| --- | --- |
| RICM | ≤ 0.25 |
| GEWM | ≤ 0.25 |
| GACK | ≤ 0.25 |
| GAAM | ≤ 0.25 |
| GTCM | 5.28 |
| GECK | ≤ 0.25 |
| GICK | 9.7 |
| GECM | 15.3 |
| GNCM | 11.7 |
| GICM | 38.3 |
| GACM | 12.2 |
| GGCM | 9.15 |
| SFIL | ≤ 0.25 |
| GTSW | ≤ 0.25 |
| QVGM | 0.458 |
| TTQP | ≤ 0.25 |
| LWAS | ≤ 0.25 |
| DYTN | ≤ 0.25 |
| HRCM | ≤ 0.25 |
| TRCM | 12.4 |
| GMCM | 22 |
| KRCM | ≤ 0.25 |
| KMCM | ≤ 0.25 |
| GMCK | ≤ 0.25 |

| Variant | enrichment ratio |
| --- | --- |
| EYMP | ≤ 0.25 |
| MHHS | ≤ 0.25 |
| YVFC | ≤ 0.25 |
| GPTW | ≤ 0.25 |
| RAKA | ≤ 0.25 |
| RGTI | ≤ 0.25 |
| AGTI | 16.7 |
| AGTH | 5.3 |
| AGTK | ≤ 0.25 |
| KSTI | ≤ 0.25 |
| TGTI | 13.2 |
| QIMM | ≤ 0.25 |
| SDFW | ≤ 0.25 |
| QQHA | ≤ 0.25 |
| GQMD | ≤ 0.25 |
| YKAP | ≤ 0.25 |
| KLPM | ≤ 0.25 |
| FVPN | ≤ 0.25 |
| AQAA | 12.7 |
| AQAN | 18.7 |
| ATAN | 29.1 |
| AKAS | 9.64 |
| AQQN | ≤ 0.25 |
| ATMN | ≤ 0.25 |

| Variant | enrichment ratio |
| --- | --- |
| YTAN | ≤ 0.25 |
| AKAN | ≤ 0.25 |
| IQAA | ≤ 0.25 |
| WQAS | ≤ 0.25 |
| AQAS | 18.6 |
| AKAA | 4.65 |
| AYFR | ≤ 0.25 |
| WMYW | ≤ 0.25 |
| IMAW | ≤ 0.25 |
| RNGP | ≤ 0.25 |
| PWQL | 0.791 |
| DNHF | ≤ 0.25 |
| TNNI | 3.41 |
| KAGF | ≤ 0.25 |
| MAGF | 14.5 |
| MAGS | 17.7 |
| NAGF | ≤ 0.25 |
| MAVK | ≤ 0.25 |
| MAGD | ≤ 0.25 |
| AHRA | ≤ 0.25 |
| CFDS | ≤ 0.25 |
| MCPV | ≤ 0.25 |
| DLEL | ≤ 0.25 |
| LYPG | ≤ 0.25 |

| Variant | enrichment ratio |
| --- | --- |
| ASTH | 6.74 |
| ASVH | 8.62 |
| ASMH | 16.5 |
| ASCF | 9.91 |
| KSMH | ≤ 0.25 |
| ASCH | 13.6 |
| KDVM | ≤ 0.25 |
| DIWH | ≤ 0.25 |
| RDYH | ≤ 0.25 |
| KKLQ | ≤ 0.25 |
| YHEH | ≤ 0.25 |
| RDFI | ≤ 0.25 |
| FFFQ | ≤ 0.25 |
| STYT | 0.437 |
| QGFE | ≤ 0.25 |
| QEYT | 20.9 |
| QRYT | ≤ 0.25 |
| MVFQ | 13.2 |
| LEYT | 11.9 |
| LTYT | ≤ 0.25 |
| MVHP | 0.338 |
| MVFE | ≤ 0.25 |
| QGFQ | 13.4 |
| LNYT | ≤ 0.25 |

| Variant | enrichment ratio |
| --- | --- |
| PAIE | ≤ 0.25 |
| FSRF | ≤ 0.25 |
| SYCE | 2.48 |
| VEGN | ≤ 0.25 |
| RAVD | ≤ 0.25 |
| VDID | ≤ 0.25 |
| QGYV | 11.2 |
| FFGG | ≤ 0.25 |
| QGGG | 17.7 |
| QGCK | ≤ 0.25 |
| QGWS | 20.8 |
| QGYK | 0.706 |
| FQWS | ≤ 0.25 |
| QGCS | ≤ 0.25 |
| FFWS | ≤ 0.25 |
| QGYI | 17.5 |
| QGCI | 19.5 |
| TPGG | ≤ 0.25 |
